Laboratory results from PubChem BioAssay (NCI).
The panel holds about 83,000 compounds, 20% with a hit somewhere; the sample as a whole holds those more often.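 Single-concentration screen, 48 h exposure, 96-well plates. Endpoint: percent growth. Below 10 = active.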 A number with no mark means an inactive call. Calls of active or inactive are those of the source.

Legend:
Test in all cases: NCI-60 one-dose screen, 48 h (100 = growth as untreated, 0 = no growth, -100 = all killed)
Conditions in all cases: 10 µM unless noted
SR leukemia = test system: SR leukemia
RPMI-8226 leukemia = test system: RPMI-8226 leukemia
OVCAR-8 ovarian = test system: OVCAR-8 ovarian
OVCAR-5 ovarian = test system: OVCAR-5 ovarian
SK-OV-3 ovarian = test system: SK-OV-3 ovarian
IGROV1 ovarian = test system: IGROV1 ovarian
OVCAR-3 ovarian = test system: OVCAR-3 ovarian
HS 578T breast = test system: HS 578T breast
NCI/ADR-RES ovarian = test system: NCI/ADR-RES ovarian
T-47D breast = test system: T-47D breast
BT-549 breast = test system: BT-549 breast
MDA-MB-435 melanoma = test system: MDA-MB-435 melanoma
SW-620 colon = test system: SW-620 colon
MCF7 breast = test system: MCF7 breast
HCT-116 colon = test system: HCT-116 colon
HCC-2998 colon = test system: HCC-2998 colon
KM12 colon = test system: KM12 colon
OVCAR-4 ovarian = test system: OVCAR-4 ovarian

SMILES | growth (SR leukemia) | growth (RPMI-8226 leukemia) | growth (OVCAR-8 ovarian) [%] | growth (OVCAR-5 ovarian) | growth (SK-OV-3 ovarian) | growth (IGROV1 ovarian) | growth (OVCAR-3 ovarian) | growth (HS 578T breast) | growth (NCI/ADR-RES ovarian) | growth (T-47D breast) | growth (BT-549 breast) | growth (MDA-MB-435 melanoma) | growth (SW-620 colon) | growth (MCF7 breast) | growth (HCT-116 colon) | growth (HCC-2998 colon) | growth (KM12 colon) | growth (OVCAR-4 ovarian)
COc1ccc(C(=O)c2cc3c(N)c(C(=O)Nc4ccc(Cl)cc4)sc3nc2C)cc1 | 36.4% | 74.6% | 50.2 | 86.7% | 73.5% | 90.6% | 73.3% | 60.3% | 75.3% | 66.4% | 79.5% | 57.2% | 64.3% | 61.8% | 54.6% | 91.6% | 70.2% | –
c1ccc(CCSc2ncnc3nc[nH]c23)cc1 | 52.8% | 82.1% | – | 114% | – | – | 116% | 100% | 99.2% | 74.2% | 117% | 79.5% | 94.1% | 88.3% | – | 97.1% | 93.6% | 84.8%
O=C1NC(=O)C(=Cc2cn(Cc3ccccn3)c3ccccc23)C(=O)N1 | 93% | 96.1% | – | -50.9% (active) | 89.8% | 31.6% | 102% | 94.7% | 100% | 100% | 98.8% | 101% | 105% | 87.6% | 100% | 105% | 106% | –
FC(F)(F)c1cccc(Nc2ccccc2)c1 | 88.2% | 104% | – | 95.4% | 119% | 102% | 118% | 105% | 96.2% | 101% | 98.2% | 101% | 101% | 93.5% | 95.2% | 98.9% | 102% | 108%
COc1ccc(-c2nc(N/N=C/c3c[nH]c4ccccc34)nc(N3CCOCC3)c2C#N)cc1 | -2.03% (active) | 71.9% | – | 125% | 115% | 80.9% | 90.4% | 93.4% | 96.5% | – | 97% | 108% | 72.6% | 80.2% | – | 100% | 83.9% | 105%
COc1cc(NCCCN(CC(C)C)CC(C)C)c2ncccc2c1 | 84.9% | 78% | – | 114% | 90.1% | 80.3% | 69.5% | 92.3% | 79.8% | – | 80.4% | 115% | 67.4% | -43.4% (active) | – | 86.4% | 84.7% | 17.2%
CCOC(=O)C1CC(=O)c2cc(OC)c(OC)cc2C1 (configuration not stated) | 89.6% | 82.3% | – | 101% | 106% | – | 110% | 112% | 98.5% | 115% | 123% | 114% | 111% | 95.7% | 95.5% | 101% | 103% | 96.8%
CN1CCCC1=Nc1ccccc1 | 91.9% | 107% | 105 | 118% | – | 111% | 128% | 106% | 104% | 106% | 130% | – | 112% | 97.2% | 114% | 110% | 114% | –
CCNC(=O)c1[nH]cc(-c2ccc(OC)cc2)c1-c1cc(OC)c(OC)c(OC)c1 | 19.5% | 38% | – | 74.6% | 57.7% | 47.4% | 2.53% (active) | 45.3% | 19.8% | 27.7% | – | -4.43% (active) | 31.4% | 24.4% | 15.3% | 89.2% | 22.1% | 45.7%
NC(=S)N/N=C/c1ccc(OC(=O)COc2cc(Cl)c(Cl)cc2Cl)cn1 | 1.38% (active) | 76.4% | – | 115% | 99.5% | 63.8% | 59.2% | 114% | 26.9% | 49.3% | 64.3% | 71.7% | 59.6% | 28.5% | 67.9% | 63.7% | 70.9% | –
O=C1c2cccnc2C(=O)c2nc3cc(N4CCN(C5CC5)CC4)ccc3nc21 | -10% (active) | 25.3% | – | -82.3% (active) | -78.6% (active) | -13.8% (active) | -1.56% (active) | -36.5% (active) | 20.1% | 22.5% | -93.7% (active) | -87.4% (active) | -37.8% (active) | -56.1% (active) | 0.851% (active) | -80.8% (active) | 9.27% (active) | -87.8% (active)
CC(=O)NCCCS(=O)(=O)O | 101% | 113% | – | 100% | 103% | 108% | 108% | 83.4% | 101% | 102% | 110% | 99.9% | 90.9% | 101% | 98.5% | 102% | 102% | 107%
O=C1Nc2cc(-c3ccncc3)ccc2/C1=C/c1ccc[nH]1 | 15% | 81.8% | – | 76.9% | 93.3% | 80.8% | 85.2% | 107% | 94.6% | -20.9% (active) | 24.4% | 100% | 105% | 21% | 57.2% | 72.2% | 33.1% | 37.3%
Fc1cc(C2=NNC(c3ccc[nH]3)C2)ccc1-n1ccc(C(F)(F)F)n1 (configuration not stated) | 77.9% | 0.914% (active) | – | 96.7% | 112% | 90% | 85.6% | 103% | 90.6% | 76.7% | 92.3% | 98.7% | 98.8% | 83.3% | 98.7% | 104% | 65.6% | 93.6%
COc1cc(C(=O)c2cnc(-c3ccc4cc[nH]c4c3)[nH]2)cc(OC)c1OC | 6.26% (active) | -0.63% (active) | – | 32.2% | 23.5% | 26.3% | -34.2% (active) | 20.6% | 8.52% (active) | 59% | 42.9% | -28.4% (active) | 19.2% | 11.3% | -6.9% (active) | 6.12% (active) | -9.92% (active) | 39.3%
Cn1c(=O)c2[nH]c(CCCc3nc4c([nH]3)c(=O)n(C)c(=O)n4C)nc2n(C)c1=O | 129% | 107% | 90.4 | 122% | – | – | 128% | 116% | 109% | 96.4% | 121% | 111% | 112% | 92.8% | 108% | 112% | 118% | –
OC1(c2ccc(Cl)c(C(F)(F)F)c2)CCN(CCCC(c2ccc(F)cc2)c2ccc(F)cc2)CC1 | -44.2% (active) | -22% (active) | – | -46.9% (active) | – | -57.2% (active) | -99.9% (active) | -47% (active) | -59.8% (active) | -62.1% (active) | -92.8% (active) | -91.6% (active) | -100% (active) | -90.3% (active) | -92.3% (active) | – | -99.2% (active) | -10.8% (active)
CCCCc1ccc(Nc2nnc(SCC(=O)NC(=O)NCC)s2)cc1 | 9.38% (active) | 85% | 74.1 | 96.8% | 195% | – | 104% | 60.6% | 103% | 128% | – | – | 102% | 101% | 93.6% | 105% | 102% | –
Cn1c(COC(=O)NCCN2CCOCC2)nc2c(N3CCOCC3)nc(-c3ccccc3)nc21 | -5.83% (active) | -26.2% (active) | – | -86.6% (active) | 77.7% | -93.3% (active) | -86.5% (active) | -35% (active) | -12.7% (active) | – | -66.4% (active) | -87.4% (active) | -76.9% (active) | -59% (active) | -80.9% (active) | -53.8% (active) | -5.33% (active) | -61.1% (active)
